Assay results from PubChem BioAssay.
The source made the active and inactive calls.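 The calls were made as follows: active = mean duplicate potentiation above the buffer control mean plus 5 SD of buffer wells; inactive = the rest.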

Molecular target: Potassium voltage-gated channel subfamily KQT member 2 (Rattus norvegicus) (UniProt O88943)
Assay: KCNQ2 thallium flux enhancement – KCNQ2-CHO-K1 cells, selectivity assay for KCNQ1 potentiator project (AID 493009);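 also: assay conditions were tuned for KCNQ1 rather than KCNQ2 modulators; signal is max minus min fluorescence divided by baseline after thallium stimulus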
Conditions: FluxOR thallium flux fluorescence, at 10 µM; hits give high values, scaled: buffer 0, activator control 100

Chain of Potassium voltage-gated channel subfamily KQT member 2 (Rattus norvegicus) (O88943 whole entry, looked up): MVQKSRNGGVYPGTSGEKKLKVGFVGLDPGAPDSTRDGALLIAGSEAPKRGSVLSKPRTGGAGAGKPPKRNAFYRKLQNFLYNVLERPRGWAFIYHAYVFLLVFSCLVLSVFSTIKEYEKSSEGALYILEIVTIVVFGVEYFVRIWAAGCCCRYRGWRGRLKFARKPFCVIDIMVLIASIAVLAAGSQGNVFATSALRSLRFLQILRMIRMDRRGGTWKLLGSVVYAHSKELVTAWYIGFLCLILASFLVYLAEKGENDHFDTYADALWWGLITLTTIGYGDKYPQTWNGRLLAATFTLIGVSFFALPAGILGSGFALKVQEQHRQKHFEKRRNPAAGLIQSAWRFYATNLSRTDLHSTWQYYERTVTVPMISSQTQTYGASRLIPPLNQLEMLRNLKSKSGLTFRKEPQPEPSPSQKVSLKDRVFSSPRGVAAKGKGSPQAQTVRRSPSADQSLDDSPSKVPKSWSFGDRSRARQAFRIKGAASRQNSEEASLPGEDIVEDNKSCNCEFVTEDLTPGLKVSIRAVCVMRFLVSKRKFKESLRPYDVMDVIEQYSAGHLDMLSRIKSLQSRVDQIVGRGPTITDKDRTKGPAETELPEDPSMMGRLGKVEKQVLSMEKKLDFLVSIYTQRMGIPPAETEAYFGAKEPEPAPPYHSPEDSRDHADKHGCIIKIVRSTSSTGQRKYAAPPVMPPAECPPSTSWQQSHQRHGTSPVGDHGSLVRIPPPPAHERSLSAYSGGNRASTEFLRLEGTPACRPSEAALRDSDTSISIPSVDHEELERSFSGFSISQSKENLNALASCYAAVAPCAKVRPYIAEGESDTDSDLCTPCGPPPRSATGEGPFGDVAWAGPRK

SMILES	potentiation	outcome
CCCc1cc2c(-c3ccccc3)cc(=O)oc2cc1OCc1ccc(C(=O)O)o1	222% (active)	
O=C(c1cc([N+](=O)[O-])cc([N+](=O)[O-])c1)N1CCCc2ccccc21		inactive
O=c1c2ccccc2nc(-c2cccc(Cl)c2)n1O	327% (active)	
CC(C)(C)NC(=O)C(=O)NNC(=O)c1cccc(F)c1	228% (active)	
CC1=NN(C(=O)c2csc(C(C)C)c2)C(O)(C(F)(F)F)C1 (stereo not given)	178% (active)	
CCS(=O)(=O)Nc1ccc(C(=O)CC2(O)C(=O)Nc3ccccc32)cc1 (stereo not given)		inactive
Cc1onc(-c2ccccc2)c1C(=O)N1CCN(S(=O)(=O)c2ccc(OC(F)(F)F)cc2)CC1		inactive
CCNC(=S)/N=C(\N)Nc1nc(C)c2cc(C)ccc2n1		inactive
O=C(O)c1ccc2c(c1)C(=O)N(Cc1ccccc1)C2=O		inactive
Cc1cc(C(c2cc(C)c(N)c(C)c2)c2ccco2)cc(C)c1N	224% (active)	
O=C(/C=C/c1ccccc1)C1C(=O)c2ccccc2C1=O	146% (active)	
Cc1cccc(-n2c(=S)[nH]c3sc4c(c3c2=O)CCc2ccccc2-4)c1	330% (active)	
CCC1Oc2ccc(C)cc2N(CC(=O)N(Cc2ccc(C)o2)C2CC(C)(C)NC(C)(C)C2)C1=O (stereo not given)	166% (active)	
COc1ccccc1C(=O)Nc1ccnn1C1CCN(CCCC2CCCC2)CC1		inactive
O=C(NNC(=S)NC(=O)c1ccco1)c1ccc(F)cc1	232% (active)	
CC(C)(C)NC(=O)C(=O)NNC(=O)c1ccc(C(C)(C)C)cc1	352% (active)	
O=C(NC(=S)N1CCN(c2nc(-c3ccccc3)cs2)CC1)c1cncc(Br)c1	505% (active)	
CCOC(=O)c1sc(NC(=S)NC(=O)c2ccc(OC)cc2)nc1C		inactive
S=c1nc(Cc2ccc(Cl)cc2)[nH]c2ccccc12	350% (active)	
Cc1ccc(C(=O)Nc2nnn(C)n2)cc1		inactive

SMILES	potentiation	outcome
O=C(COc1ccccc1)NC(=S)N1CCc2ccccc21		inactive
Cc1ccc(-c2c(C(=O)O)c3ccccc3[nH]c2=O)cc1		inactive
CCOC(=O)/C(C)=N/NC(=O)c1cccc([N+](=O)[O-])c1	206% (active)	
CCOC(=O)NC(=S)Nc1ccc(C(C)(C)C)cc1Br	249% (active)	
COc1ccccc1CNC(=O)COC(=O)c1nccnc1N		inactive
COc1ccc(C)cc1-n1c(SCC(=O)Nc2cc(C)on2)nc2ccccc2c1=O		inactive
Cc1c(Cl)cccc1NC(=O)Cn1c(CCC(=O)O)ccc1-c1ccccc1		inactive
N=c1ccn(CC(=O)c2ccc(-c3ccccc3)cc2)cc1		inactive
CC(C)Cc1c2c([nH]c(=S)c1C#N)CCCC2	143% (active)	
Cc1[nH]n2c(=O)cc(C(C)(C)C)nc2c1-c1ccccc1	224% (active)	
S=c1nc(COc2ccccc2)[nH]c2ccccc12	552% (active)	
COC(=O)c1c(NC(=S)Nc2ccc(F)cc2[N+](=O)[O-])sc2c1CCCCC2	180% (active)	
COc1ccc(NC(=O)C(=O)NNC(=O)c2cccs2)c(OC)c1	220% (active)	
O=C1NC(=S)S/C1=C\c1ccc2ccccc2c1	218% (active)	
Cc1ccc(S(=O)(=O)N2CCN(C(=O)CCC(=O)OCC(=O)Nc3cccc(C#N)c3)CC2)cc1		inactive
CCNC(=S)Nc1scc(-c2ccccc2)c1C(=O)OCC	214% (active)	
CC1(C)CC(N2CCOCC2)=CC(=[N+]2CCOCC2)C1		inactive
C=CCn1c(SCC(N)=O)nc2scc(-c3ccc(C)o3)c2c1=O	230% (active)	
CCCCn1c(-c2csc3c2CCC(C)C3)n[nH]c1=S (stereo not given)	150% (active)	
Cc1ccc(N(C(=O)c2ccco2)C(C(=O)NC2CCCC2)c2cccnc2)cc1C (stereo not given)		inactive
